The values that follow come from PubChem BioAssay AID2685 (National Center for Advancing Translational Sciences (NCATS), 2010).

The whole screen tested about 320,000 compounds, of which about 2,100 (0.66%) were called active. About 53% were inconclusive and are not listed. Calls follow the shape of the dose curve; as a rule, active = well fitted inhibition curve with a large enough effect in the signal ratio, with a control signal flat (not every such curve was filed as active); inconclusive = small, poorly fitted or top-dose-only effect, or effect the other way, or a change in a side signal; inactive = flat fitted curve, though single readings scatter; the % refers to the signal ratio. Many of the other results were omitted from the sample, so actives are more common in it than they were.
Potency is read from the fitted curve at half-maximal effect.

This assay in a line: qHTS Assay for Lipid Storage Modulators in Drosophila S3 Cells.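 As to cell number change: cells counted by Cell Tracker Red CMTPX staining in the red channel.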 As to lipid storage change, negative = inhibition: % is scaled to controls: 0 for no effect and ±100 for the full control effect. Conditions: BODIPY lipid droplet fluorescence, 18-24 h, cells fed with added oleic acid; cell number change: measured here: cell count max response; series mostly up to 46.1 µM; lipid storage change, negative = inhibition: at the top concentration. An outline of the steps:
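Drosophila S3 cells got compounds at several concentrations plus oleic acid (400 uM solution). Laser-scanning cytometry with 488 nm excitation read lipid droplets at 500-530 nm and cells at 575-640 nm. Percent activity was relative to 20 uM Triacsin C.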
For orientation: Quantitative high-throughput screening tests each substance at several concentrations.
`CC(C)(C)c1ccc(C(=O)NC2CCN(Cc3ccccc3)CC2)cc1`: the compound was called inactive and the cell number change is 5.06%.

With `O=C(CN1C(=O)c2ccccc2C1=O)Nc1ccccc1C(=O)NC1CCCCCC1`, the “lipid storage change, negative = inhibition” value is 5.16% (inactive) and the cell number change was found to be 2.31%.

`CNC(=O)c1ncoc1-c1ccc(Cl)cc1`: the “lipid storage change, negative = inhibition” value was 1.92% (inactive) and the cell number change was found to be 12.8%.

Regarding `Cn1c(N)c(C(=O)COC(=O)COc2ccccc2C#N)c(=O)n(C)c1=O`, the result was inactive.

On to `N#Cc1nc(-c2cccc3ccccc23)oc1NCC#CCOC(=O)c1cccs1`, for which the Potency was 14.6 µM (active) and the cell number change stood at -10.2%.

Turning to `C[C@@H]1C=CC(=O)O[C@@H]1c1ccc(C(F)(F)F)cc1`, the “lipid storage change, negative = inhibition” value was 16.1% (inactive) and the cell number change was 9.88%.

`CN=C1S/C(=C\c2ccc(O)c(Br)c2)C(=O)N1C`: the outcome was inactive and the cell number change came to -7.22%.

Regarding `Cc1ccc(O)c(NC(=O)C2=CC(c3cccs3)=NS(=O)(=O)N2C)c1`, the “lipid storage change, negative = inhibition” value is -11.7% (inactive) and the cell number change is -6.05%.

For `COc1ccc(NC(C)=O)cc1NC(=O)c1ccc(Cl)cc1`, the “lipid storage change, negative = inhibition” value is 0.28% (inactive) and the cell number change was 11.7%.

In the case of `Cc1ccc(C(=O)N2C3=C(CCCC3)C(=O)NC23CCCCC3)cc1`, the “lipid storage change, negative = inhibition” value was -6.74% (inactive) and the cell number change is 3.44%.

Turning to `CCn1cc([N+](=O)[O-])c(C(=O)N2CCCC2)n1`, the Potency is 29.1 µM (active) and the cell number change was -10.5%.

With `COCC(C)NC(=O)C(C)N1c2cccc3cccc(c23)S1(=O)=O` (configuration not stated), the “lipid storage change, negative = inhibition” value is -19% (inactive) and the cell number change is 3.31%.

`O=C1CC(c2ccccc2)CN1S(=O)(=O)c1ccccc1` (configuration not stated): the Potency was 20.6 µM (active) and the cell number change is -20.2%.

Regarding `COc1ccc(-n2ncc(C(C)NS(=O)(=O)c3ccc(C(C)=O)cc3)c2C)cc1` (configuration not stated), the “lipid storage change, negative = inhibition” value is -20.7% (inactive) and the cell number change was -7.79%.

Regarding `Cc1nc2c(-c3ccccc3)cnn2c(N2CCOCC2)c1C`, the Potency was 2.91 µM (active) and the cell number change came to -16.7%.

For the compound `O=C(OC(C(=O)Nc1ccc(Cl)cc1C(F)(F)F)c1ccccc1)C1=COCCO1` (configuration not stated), the “lipid storage change, negative = inhibition” value was 6% (inactive) and the cell number change is -1.65%.

With `CCc1ccc(C(=O)COC(=O)CNC(=O)COc2ccccc2)cc1`, the “lipid storage change, negative = inhibition” value was -0.983% (inactive) and the cell number change is -0.597%.

As to `CC(OC(=O)C1=Cc2ccccc2OC1)C(=O)NCc1ccco1` (configuration not stated), the compound was called inactive.

As to `O=C(CSc1nc2ccccc2[nH]1)N1CCCCC1`, the compound was classed as inactive and the cell number change came out at 1.09%.

With `Cc1ccc(C(CNC(=O)Nc2cccc(C)c2)N2CCN(C)CC2)cc1` (configuration not stated), the “lipid storage change, negative = inhibition” value was -6.58% (inactive) and the cell number change was -5.52%.

For the compound `CCCCSc1nc(O)c(C2OC(=O)c3c2ccc(OC)c3OC)c(=O)n1-c1ccccc1` (configuration not stated), the “lipid storage change, negative = inhibition” value was 4.27% (inactive) and the cell number change came out at 0.549%.

As for `COc1ccc(C(=O)N/N=c2\oc3ccccc3cc2C(=O)NCc2ccccc2)cc1`, the “lipid storage change, negative = inhibition” value was 12.1% (inactive) and the cell number change came out at 2.22%.

Consider `O=C(CC(=O)N/N=C/c1ccccc1)NCc1ccccc1`, for which the “lipid storage change, negative = inhibition” value was 10.4% (inactive) and the cell number change worked out at 2.89%.

`CCOc1ccc(NC(=O)CN(C)C(=O)COc2cccc3c2OC(C)(C)C3)cc1OCC`: the “lipid storage change, negative = inhibition” value is 0.121% (inactive) and the cell number change stood at -24.3%.

For the compound `COc1ccc(OCCCn2ccnc2)cc1`, the “lipid storage change, negative = inhibition” value is 9.55% (inactive) and the cell number change was -3.82%.

`Cc1ccc2nc(-c3ccccc3)c(-c3ccccc3)nc2c1`: the “lipid storage change, negative = inhibition” value was 21.7% (inactive) and the cell number change was 8.82%.

Turning to `NS(=O)(=O)c1ccc(NC(=O)CSC2=NC(=O)C(c3ccccc3)C(=O)N2)cc1` (configuration not stated), the “lipid storage change, negative = inhibition” value is -4.72% (inactive) and the cell number change was -0.978%.

In the case of `CN(C)N1C(=O)CC(C)(c2ccc([N+](=O)[O-])cc2)C1=O` (configuration not stated), the “lipid storage change, negative = inhibition” value was -2.1% (inactive) and the cell number change is -4.15%.

For `CCCOc1ccc(N2C(=O)C3ON(c4ccccc4)C(CCC)C3C2=O)cc1` (configuration not stated), the Potency was 18.4 µM (active) and the cell number change worked out at 10.7%.

Consider `Cn1ncc(N=Cc2ccccc2[N+](=O)[O-])c1C(N)=O`, for which the “lipid storage change, negative = inhibition” value was 12.9% (inactive) and the cell number change came out at -4.8%.

As for `COc1ccc(CNC(=O)CSc2nccn(-c3ccc(F)c(F)c3)c2=O)cc1`, the cell number change stood at 17.2% and the lipid storage change, negative = inhibition was -25.5% [at 0.0737 µM] (inactive).

As to `O=C(c1cc(COc2ccccc2)on1)N1CCCC(OCc2cccnc2)C1` (configuration not stated), the Potency is 1.03 µM (active).

As for `CN(C)S(=O)(=O)c1ccc(C(=O)NCCOc2ccccc2)cc1`, the “lipid storage change, negative = inhibition” value was -16.1% (inactive) and the cell number change is -3.57%.

As for `CSc1ccccc1NC(=O)CN(c1cccc(C)c1)S(C)(=O)=O`, the “lipid storage change, negative = inhibition” value was 11.7% (inactive) and the cell number change is -13.7%.

As to `CC1(C)CC(=O)c2cc(NC(=O)c3ccccc3)c(=O)oc2C1`, the “lipid storage change, negative = inhibition” value was 3.26% (inactive) and the cell number change was 6.08%.

Turning to `Cc1ccc(C(=O)CSc2nnc(-c3ccccc3)n2-c2ccccc2)o1`, the “lipid storage change, negative = inhibition” value was 12.7% (inactive) and the cell number change worked out at 6.85%.

Consider `CCOC(=O)c1c(SCC(=O)Nc2nc(C)cs2)nc(=O)[nH]c1C`, for which the Potency was 13 µM (active) and the cell number change was 11.9%.

Turning to `CCOC(=O)Nc1cc2c(C)cc(=O)oc2cc1C`, the “lipid storage change, negative = inhibition” value is 38.2% (inactive) and the cell number change is 12.9%.

As for `CS(=O)(=O)N1CCC(C(=O)Nc2ccc(Cl)c(Cl)c2)CC1`, the “lipid storage change, negative = inhibition” value is 17.7% (inactive) and the cell number change was -6.77%.

As to `COc1ccc(CNc2nc(S(=O)(=O)c3ccccc3)c(Cl)s2)cc1OC`, the “lipid storage change, negative = inhibition” value is -3.6% (inactive) and the cell number change was -10.4%.

With `O=C(NCC1CCCO1)c1ccc(NS(=O)(=O)c2cccc([N+](=O)[O-])c2)cc1` (configuration not stated), the “lipid storage change, negative = inhibition” value is -23.3% (inactive) and the cell number change worked out at 5.5%.

In the case of `Cc1cc(Cn2nc(C(=O)NCc3cccc(Br)c3)cc2-c2ccccc2)on1`, the Potency was 13 µM (active) and the cell number change was 16.4%.

With `CNC(=O)/C(C#N)=C/c1c(N2CCCCCC2)nc2ccccn2c1=O`, the “lipid storage change, negative = inhibition” value was 8.81% (inactive) and the cell number change is 0.926%.

For the compound `c1cncc(-c2cn(C[C@H]3CC[C@@H]([C@@H]4CC[C@H](Cn5cc(-c6cccnc6)nn5)O4)O3)nn2)c1`, the Potency was 14.6 µM (active) and the cell number change is 9.88%.

With `CC(=O)c1ccc(OCCCC(=O)Nc2cccc(S(=O)(=O)N3CCCCC3)c2)cc1`, the “lipid storage change, negative = inhibition” value is 14.7% (inactive) and the cell number change turned out to be -10.4%.
